Bioassay records (PubChem BioAssay)
NRP1-CendR mod = NRP-1/CendR interaction modulation | 360,000 compounds, 0.85% hits | O14786 | inhibition, % at 25 µM | FAM-RPARPAR peptide binding to NRP-1, fluorescence polarization;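 active = inhibition or corrected inhibition above about 18%, plus a signal ratio from 0.5 to 1.5, limit read from the data, passing the limit was not always enough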
TPT1 inhibitor = blocks Candida albicans tRNA 2'-phosphotransferase | recombinant caTPT1, FP RNA substrate dephosphorylation | inhibition, % at 5 µM | 300,000 compounds, 0.81% hits;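 active = inhibition above the mean of all tested compounds plus 3 SD, set per screening campaign, cut at about 24% in these data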;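 also: plate controls were DMSO alone for no effect and ferristatin control at 100 nM for full effect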
CTSL1 counter = counter-screen for PFM18AAP inhibitors: inhibitors of F. hepatica cathepsin L1; recombinant F. hepatica cathepsin L1, Z-Leu-Arg-MCA fluorescence; inhibition, % at 5.96 µM; 300,000 compounds, 0.49% hits; AID 1906;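 active = inhibition above the mean of all tested compounds plus 3 SD, set per screening campaign, cut at about 17% in these data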;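 also: 0% = plate median of test compound wells and 100% = 1 µM Z-Phe-Ala-diazomethylketone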
Rpn11 block = inhibitors of human proteasome Rpn11; human 26S proteasome, Ub4-pepOG fluorescence polarization; 20S core pre-blocked with epoxomicin; AID 588493; 360,000 compounds, 0.59% hits; inhibition, % at 20 µM; O00487;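 active = inhibition at 20 µM, scaled to each plate's controls, above about 33%, limit read from the data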
HNF4A DNA FP = change in binding of human HNF4 alpha to DNA; activity change, % at 10 µM; 360,000 compounds, 0.3% hits; HNF4a-FITC DNA binding, fluorescence polarization, 1 h; P41235; in the data active = activity change above about 30%, passing the limit was not always enough
PHOSPHO1 block = blocks human PHOSPHO1 phosphatase activity; Q8TCT1; recombinant PHOSPHO1, absorbance phosphatase assay; inhibition, % at 13.3 µM; 290,000 compounds, 1.1% hits; AID 1565; in the data active = inhibition above about 60%
Rpn11 inh conf = Rpn11 inhibition confirmation, single concentration | 1,900 compounds, 29% hits | inhibition, % at 20 µM | shares compounds with Rpn11 block | purified human 26S proteasome, Ub4-pepOG fluorescence polarization; proteasome pretreated with epoxomicin
MMP-2 inh = counter-screen for RPN11 inhibitors: inhibition of human MMP-2; 1,900 compounds, 4% hits; shares compounds with Rpn11 block; inhibition, % at 20 µM; recombinant MMP-2, FRET peptide cleavage fluorescence;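 also: human MMP-2 activated beforehand with APMA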
Target sequence (P08253 whole entry, looked up): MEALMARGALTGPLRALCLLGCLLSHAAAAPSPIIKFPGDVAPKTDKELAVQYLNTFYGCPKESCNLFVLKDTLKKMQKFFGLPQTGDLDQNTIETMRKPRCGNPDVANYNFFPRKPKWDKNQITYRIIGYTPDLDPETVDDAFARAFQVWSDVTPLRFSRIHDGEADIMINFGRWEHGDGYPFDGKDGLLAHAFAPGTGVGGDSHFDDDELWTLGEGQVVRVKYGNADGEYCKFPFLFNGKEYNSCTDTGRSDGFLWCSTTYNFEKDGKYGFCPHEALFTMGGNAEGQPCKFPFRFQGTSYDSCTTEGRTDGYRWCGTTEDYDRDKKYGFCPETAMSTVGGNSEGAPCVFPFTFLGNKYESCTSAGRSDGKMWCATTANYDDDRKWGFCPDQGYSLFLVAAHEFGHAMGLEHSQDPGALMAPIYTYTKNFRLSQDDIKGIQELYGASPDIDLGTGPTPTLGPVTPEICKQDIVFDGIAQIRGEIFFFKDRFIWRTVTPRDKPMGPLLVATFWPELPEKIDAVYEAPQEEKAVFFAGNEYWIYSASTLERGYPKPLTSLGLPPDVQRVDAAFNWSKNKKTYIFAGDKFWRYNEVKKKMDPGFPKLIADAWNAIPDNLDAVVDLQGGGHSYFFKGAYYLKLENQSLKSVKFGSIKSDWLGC
Thrombin FP = counter-screen for RPN11 inhibitors: inhibition of bovine thrombin | shares compounds with Rpn11 block | bovine thrombin cleavage of Ub4-pepOG, fluorescence polarization | inhibition, % at 20 µM | 1,900 compounds, 13% hits;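 active = mean inhibition at least 40% at 20 µM, or signal 3 deviations below plate average, so some actives read negative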;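 also: plate controls were thrombin with DMSO for no effect and buffer wells lacking thrombin for full effect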
Active calls of the source: *; . = not tested or not shown. Compounds with a hit are over-represented: about 3.3% of the library has one in this group of screens. Rule as the data show it, unless noted: active = inhibition above about 40%; inactive = the rest.

SMILES | NRP1-CendR mod | TPT1 inhibitor | CTSL1 counter | Rpn11 block | HNF4A DNA FP | PHOSPHO1 block | Rpn11 inh conf | MMP-2 inh | Thrombin FP
CCN1C(=O)/C(=C2\C=Cc3ccccc3N2CC)SC1=S | -9 | -2 | 1 | 0 | 17 | 18 | . | . | .
O=C(Sc1cccc2cccnc12)c1ccccc1Br | 8 | 3 | 3 | 85* | 19 | 15 | 65* | -28 | -24
CC1(C(=O)NS(=O)(=O)Cc2ccccc2C(F)(F)F)CCN1C(=O)Cc1ccsc1 (centres undefined) | -9 | . | . | 2 | 2 | . | . | . | .
Clc1ccc(-c2c[n+](Cc3ccc(Cl)cc3Cl)c3n2CCCCC3)cc1 | 1 | 1 | -3 | -6 | 2 | 24 | . | . | .
CC(C#N)Sc1nc2ccccc2c(=O)n1-c1ccccc1 (centres undefined) | -2 | -8 | -3 | 2 | 5 | -28 | . | . | .
CC(=O)N(c1ccc2oc(=O)sc2c1)S(=O)(=O)c1cccs1 | 12 | 0 | 3 | -2 | -1 | -39 | . | . | .
N#Cc1ccccc1S(=O)(=O)N1CCN(C(=O)c2cc3c(s2)CCC3)CC1 | -4 | . | . | -10 | -8 | . | . | . | .
CCCc1noc(-c2ccc(-c3ccccc3)cc2)n1 | 13 | -7 | -1 | 196* | -35 | 2 | -1 | -9 | -11
CCCC(=O)N=C1SC2CS(=O)(=O)CC2N1c1ccc(-c2nc3ccc(C)cc3s2)cc1 (centres undefined) | -20 | 5 | 0 | 46* | 8 | -16 | 2 | -25 | -5
CCOc1ccc(N(CC(=O)NC2CCCCC2)C(=O)CCC(=O)Nc2nc(C)cs2)cc1 | 3 | 2 | -2 | 130* | 5 | 32 | 8 | -30 | -4
COc1cc2c(C#CCO)c(-c3ccc(C#N)cc3)oc(=O)c2cc1OC | -22 | . | . | 56* | 2 | . | 19 | -30 | 4
CN(C)c1ccc(/C=C(\NC(=O)c2ccccc2)C(=O)NCCCN2CCOCC2)cc1 | -3 | 18 | 4 | 17 | 1 | 23 | . | . | .
O=[N+]([O-])c1cc(Cl)ccc1Sc1cccc2cccnc12 | 0 | -1 | -1 | 3 | 5 | -6 | . | . | .
C(=C\c1cccc2ccccc12)/c1nnc(-c2cccs2)o1 | 0 | 1 | -6 | -4 | 0 | 27 | . | . | .
COC(=O)c1c(NC(=O)CC2Sc3ccc(C(F)(F)F)cc3NC2=O)sc(C)c1C (centres undefined) | 2 | -2 | -4 | 0 | 2 | -5 | . | . | .
C[C@@H]1C=C(C(=O)O)O[C@H](OCc2ccc(CO)cc2)C1 | -26 | -3 | 1 | 8 | 1 | 28 | . | . | .
CC(C)C(NC(=O)c1ccc(F)cc1)C(=O)N1CCN(C(=O)c2ccco2)CC1 (centres undefined) | 1 | . | . | -2 | -5 | . | . | . | .
O=c1cc(-c2cccc(F)c2)oc2ccccc12 | -1 | . | . | 41* | -5 | . | -19 | 5 | -14
Cc1cc(-c2nnc(SCC(=O)Nc3ccccc3C)n2N)n[nH]1 | -3 | -1 | -2 | -4 | 2 | 44 | . | . | .
COc1ccc2nc(-c3ccccc3)cc(C(=O)OCC(=O)NC3CC3)c2c1 | 7 | . | . | 7 | 0 | . | . | . | .
CCOC(=O)c1cc2occc2n1Cc1c(F)cccc1Cl | -18 | 11 | 1 | 42* | 16 | 1 | 17 | -9 | 3
CN1C(=O)C(O)(CC(=O)/C=C/c2ccco2)c2ccccc21 (centres undefined) | 5 | -7 | 7 | -2 | -1 | 6 | . | . | .
COc1ccc2[nH]c3c(=O)n(/N=C/c4ccc(OC)c(CN5CCCC5)c4)c(C)nc3c2c1 | 8 | 3 | 6 | 91* | 7 | 21 | 90* | -54 | -4
COc1cccc(C(CC(=O)NCc2ccco2)NS(=O)(=O)c2ccc(C)cc2)c1OC (centres undefined) | -10 | -2 | -1 | -8 | 1 | -24 | . | . | .
N#C/C(=C\C1=C(N2CCOCC2)C(=C\c2ccc(Cl)cc2)/CC1)C(=O)Nc1ccccc1F | -131 | 16 | 1 | 58* | 28 | -2 | 56* | 3 | -34
SMILES | NRP1-CendR mod | TPT1 inhibitor | CTSL1 counter | Rpn11 block | HNF4A DNA FP | PHOSPHO1 block | Rpn11 inh conf | MMP-2 inh | Thrombin FP
Cc1cc(C)cc(NS(=O)(=O)c2cnc(Cl)c(Cl)c2)c1 | 13 | 3 | 1 | 52* | 40* | 12 | 1 | -15 | 10
Cc1[nH]n(-c2nc(-c3ccc(Cl)cc3)cs2)c(=O)c1N=Nc1ccc(O)cc1 | -14 | 7 | 6 | 42* | 14 | -13 | -5 | -24 | -3
CC(=O)Nc1ccc(/C(C)=N/NC(=O)c2ccc(COc3ccccc3Cl)o2)cc1 | 6 | 0 | -2 | 70* | -9 | . | 46* | -102 | 16
COc1cccc(S(=O)(=O)NCc2ccc(C(=O)N3CCN(C)CC3)cc2)c1 | 4 | . | . | -10 | 8 | . | . | . | .
O=C(c1ccncc1)N1CCN(S(=O)(=O)c2ccc(OC(F)(F)F)cc2)CC1 | -1 | . | . | 1 | -3 | . | . | . | .
COCCn1cc(C(=O)c2cc(Br)ccc2O)cc(C#N)c1=O | -27 | 17 | -3 | 94* | 9 | 0 | 8 | 21 | 4
Cc1ccccc1C(=O)O/N=C1\CCS(=O)(=O)c2sccc21 | -3 | -5 | -3 | -1 | -10 | 25 | . | . | .
FC(F)(F)c1nc(N2CCN(c3ccccc3)CC2)nc2c1CCCCC2 | 10 | 6 | -2 | 48* | 3 | 35 | -11 | -30 | -12
Cc1ccc(Cl)cc1NC(=O)c1cnn2c1NC(c1ccco1)CC2C(F)(F)F (centres undefined) | -34 | 10 | 0 | 40* | 11 | -3 | -15 | -6 | -43
CCN1CCN(C(c2cccs2)C(C)NC(=O)C(C)C)CC1 (centres undefined) | -3 | -7 | 0 | 1 | -1 | 2 | . | . | .
Cn1c(=O)c2ncn(CC(=O)Nc3ccc4c5c(cccc35)CC4)c2n(C)c1=O | -32 | 11 | -1 | 52* | 15 | 3 | 34 | -12 | 19
COc1ccccc1-n1cc(C(=O)c2cc(Cl)ccc2O)cc(C#N)c1=O | -19 | 13 | 2 | 47* | 7 | 4 | 17 | -23 | 8
Cc1cc(C)c2nc(/N=C(\N)NC(=O)Nc3ccccc3)nc(C)c2c1 | -14 | -3 | 0 | 47* | 6 | 5 | 15 | 28 | -8
COc1ccc(Cl)cc1NC(=O)c1cc(-c2ccco2)on1 | -49 | 10 | 1 | 46* | 19 | -4 | 12 | -15 | 2
CCCCOc1nc2ccccc2nc1C(C#N)C(=O)NC1CCCCC1 (centres undefined) | 9 | -4 | 6 | 56* | 0 | 36 | -3 | -23 | -5
